Shown are actives, neighbours in structure and some others; about 28% of the full set was active somewhere.
Mac1 fbg enh = increases human CD11b/CD18 adhesion to fibrinogen; P05107+P11215; K562 CD11b/CD18 adhesion to fibrinogen, ATPlite luminescence; actives 0.07% (n = 93,000); activation, % at 10 µM;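 active = 10 µM primary screen giving 50% or more activity, confirmed by 40% or more on retest at that dose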
CYP2C9 activ = increases human cytochrome P450 2C9 activity | recombinant CYP2C9, luciferin-H conversion, luminescence; active compounds read high; factor 1 = untreated enzyme, 0 = blocked | activation factor at 5 µM | actives 1.4% (n = 96,000) | AID 1024;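 active = activation factor of 2 or more for CYP2C9 at a 5 µM dose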
Target sequence (P11712 whole entry, looked up): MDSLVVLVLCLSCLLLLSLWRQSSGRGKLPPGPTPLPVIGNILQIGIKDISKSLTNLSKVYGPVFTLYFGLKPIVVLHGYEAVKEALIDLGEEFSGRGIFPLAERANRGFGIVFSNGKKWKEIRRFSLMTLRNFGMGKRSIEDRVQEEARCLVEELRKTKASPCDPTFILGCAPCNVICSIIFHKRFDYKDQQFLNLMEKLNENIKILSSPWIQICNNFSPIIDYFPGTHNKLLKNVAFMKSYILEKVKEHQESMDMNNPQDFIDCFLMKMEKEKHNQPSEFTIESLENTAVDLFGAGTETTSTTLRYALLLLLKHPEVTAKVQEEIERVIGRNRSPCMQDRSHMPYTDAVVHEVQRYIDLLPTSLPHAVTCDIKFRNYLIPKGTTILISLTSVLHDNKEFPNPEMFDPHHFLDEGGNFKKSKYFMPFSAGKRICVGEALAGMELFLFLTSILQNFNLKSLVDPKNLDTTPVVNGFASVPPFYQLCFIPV
CYP2C19 inhib = human CYP2C19 inhibition | P33261 | CYP2C19 Supersomes, luciferin-H EGE luminescence, 30 min | inhibition, % at 5 µM | actives 21% (n = 96,000) | AID 778;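 active = CYP2C19 inhibition above a set limit at 5 µM in the primary screen, cut at about 50% in these data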
CYP2C19 act = activators of human cytochrome P450 2C19. AID 1025. recombinant CYP2C19, luciferin-H EGE luminescence; active compounds read high; 0 = fully inhibited enzyme, 1 = untreated enzyme. 96,000 tested, under 10 active. activation factor at 5 µM. P33261;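 active = activation factor of at least 2 at 5 µM in the primary screen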
CYP2C9 inhib = inhibitors of human CYP2C9. P11712. CYP2C9 Supersomes, luciferin-H conversion, luminescence. inhibition, % at 5 µM. actives 20% (n = 96,000). AID 777;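 active = blocking of liver enzyme CYP2C9 beyond about 50% at 5 µM, limit read from the data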
Mac1 fbg inh = inhibitors of human CD11b/CD18 binding to fibrinogen. P05107+P11215. K562 CD11b/CD18 adhesion to fibrinogen, ATPlite luminescence; Mn2+ added to activate the integrin. inhibition, % at 10 µM. actives 0.54% (n = 93,000);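 active = primary inhibition of 50% or more at 10 µM, then 40% or more on retest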
Each line names hits and unclear results; the compound was inactive in the other large screens.

Cn1c(N)c(C(=O)COC(=O)C2CCCCC2)c(=O)n(C)c1=O	none
O=C(NCCCn1ccnc1)c1cc(S(=O)(=O)N2CCOCC2)c(Cl)cc1Cl	CYP2C19 inhib 72, CYP2C9 inhib 96
Nc1c(N2CCCCC2)c(=O)[nH]c(=O)n1-c1ccccc1	CYP2C19 inhib 55 (no result: Mac1 fbg enh, Mac1 fbg inh)
Cc1sc2ncnc(OCC(=O)N3CCN(S(=O)(=O)c4ccc(Cl)cc4)CC3)c2c1C	CYP2C19 inhib 75, CYP2C9 inhib 83
COC(=O)c1ccccc1NC(=O)Nc1ccc2c(c1)OCO2	none
O=C(NCc1cccs1)c1cccc(N2CCCC2=O)c1	CYP2C19 inhib 57, CYP2C9 inhib 54
N#Cc1c(N)nc2c(c1-c1cccc(O)c1)CCCCCC2	CYP2C9 inhib 54.3 (no result: Mac1 fbg enh, Mac1 fbg inh)
O=C(NCCN1CCOCC1)c1ccc2ccccc2c1	none
O=C(NCC1CCN(c2ccc(S(=O)(=O)N3CCOCC3)cc2)CC1)c1ccc(Cl)cc1	none
O=C(O)CCCCCNC(=O)c1ccccc1	none
CCOC(=O)N1CCC(n2c(SCC(=O)NCc3ccccc3)nc3ccccc3c2=O)CC1	CYP2C19 inhib 59.6, CYP2C9 inhib 53.4
O=C(NNS(=O)(=O)c1ccccc1)c1sccc1-n1cccc1	none (no result: Mac1 fbg enh, Mac1 fbg inh)
O=C(C1CC1)N1CCc2cc(Br)cc(S(=O)(=O)NCCCN3CCCC3)c21	none
COc1cccc(CNCCc2c[nH]c3ccccc23)c1OCc1ccccc1	Mac1 fbg inh 60 (no result: CYP2C9 activ, CYP2C19 inhib, CYP2C19 act, CYP2C9 inhib)
Cc1ccc(S(=O)(=O)CCC(=O)c2ccc(O)cc2O)cc1	CYP2C19 inhib 70
COc1ccc(CCN2C(=O)CC(C(N)=O)SC2=Nc2ccccc2)cc1OC (centres undefined)	CYP2C19 inhib 68
CCCCN=C(Nc1ccc(Cl)cc1)c1cccnc1	CYP2C19 inhib 67
O=C(O)CSc1nnc(SCc2cccc3ccccc23)s1	none
COc1cc(O)oc1C=Nc1ccc(Cl)cc1Cl	CYP2C19 inhib 69 (no result: Mac1 fbg enh, Mac1 fbg inh)
CCOC(=O)N1CCC(n2c(SCC(=O)Nc3ccccc3OC)nc3ccccc3c2=O)CC1	CYP2C19 inhib 90.1, CYP2C9 inhib 95.4
COc1ccc(C(C)C)cc1S(=O)(=O)NCc1ccccn1	CYP2C19 inhib 65, CYP2C9 inhib 52
Cc1cc(O)c(C(C)C)cc1N=C1CSC(=O)N1	none
CCn1c(SCC(=O)N/N=C/C(C)=C/c2ccco2)nnc1-c1ccccc1	CYP2C19 inhib 84.8
COc1cccc(/C=N/NC(=O)c2csc(-n3nc(C)cc3C(F)(F)F)n2)c1	none
CSCC[C@H](NC(=O)c1ccc(Cl)c([N+](=O)[O-])c1)c1nc2ccccc2[nH]1	none (no result: CYP2C9 activ, CYP2C19 inhib, CYP2C19 act, CYP2C9 inhib)
CCOC(=O)C1CCCN(C(=O)C2CCN(S(=O)(=O)c3cccs3)CC2)C1 (centres undefined)	CYP2C19 inhib 75, CYP2C9 inhib 64
Cc1ccc(C(C(=O)NCc2ccco2)N(Cc2ccco2)C(=O)CNC(=O)c2ccco2)cc1 (centres undefined)	CYP2C19 inhib 57
O=C(CCCC(=O)OCC(=O)NC1CCCC1)Nc1ccccn1	none
CCNc1nc2c(c(=O)[nH]c(=O)n2C)n1Cc1ccc(F)cc1	none
Cc1ccc(NS(=O)(=O)c2ccc3c(c2)c(=O)n(C)c(=O)n3C)cc1F	CYP2C19 inhib 94, CYP2C9 inhib 92
COc1ccc(C(=O)c2nc3c(n2O)CCCCC3)cc1	none
Cc1nn(C(C)C(=O)NCCCc2ccccc2)c(=O)c2cc3occc3n12 (centres undefined)	CYP2C19 inhib 71, CYP2C9 inhib 68
Cc1cc(C)n2nc(NCc3cccc(Br)c3)nc2n1	CYP2C19 inhib 64
COc1ccc(NC(C#N)c2ccccc2OCc2ccccc2)cc1 (centres undefined)	none (no result: CYP2C9 activ, CYP2C19 inhib, CYP2C19 act, CYP2C9 inhib)
O=C(CCn1nc(-c2ccccc2)c2ccccc2c1=O)NCC1CCCO1 (centres undefined)	CYP2C19 inhib 56, CYP2C9 inhib 54
COc1ccccc1N1CCN(Cc2cccs2)CC1	CYP2C19 inhib 94
